# From PubChem BioAssay (NCI)
# This is part of a sample that, as a whole, favours compounds with a hit. Of some 79,000 tested, about 15% had one in any assay. Unmarked numbers belong to inactive results. Active and inactive are the calls of the source. Rule as the data show it: active = growth inhibition above about 70%; inactive = the rest.
# How the values were obtained:
# [1] = NCI Yeast Anticancer Drug Screen. Data for the rad52 strain (AID 147);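 also: 0% = growth of vehicle-treated control cultures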; settings: S. cerevisiae rad52 mutant growth inhibition, active compounds read high
# Procedure, shortened: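 Measured: yeast growth inhibition. System: strain with a defined DNA damage repair alteration. Reference: vehicle-treated control cultures.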
# [2] = NCI Yeast Anticancer Drug Screen. Data for the rad50EPP+ strain (AID 151);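 also: 0% = growth of vehicle-treated control cultures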; settings: S. cerevisiae rad50 mutant strain, active compounds read high
# Procedure, shortened: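 One strain with a rad50 alteration (rad50EPP+) was compound-treated, its growth then compared to that of vehicle controls.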
# [3] = NCI Yeast Anticancer Drug Screen. Data for the mgt1 strain (AID 153); settings: S. cerevisiae mgt1 mutant growth inhibition, active compounds read high
# Procedure, shortened: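 After exposure of the mgt1 yeast mutant to compound, growth was measured and reported as inhibition compared with vehicle controls.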
# [4] = NCI Yeast Anticancer Drug Screen. Data for the rad50 strain (AID 155);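 also: 0% = growth of vehicle-only cultures of the same strain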; settings: S. cerevisiae rad50 strain growth inhibition, active compounds read high
# Procedure, shortened: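 Yeast carrying a defined DNA repair defect were exposed to test compounds, and growth was compared with vehicle-treated controls to give percent inhibition.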
# [5] = NCI Yeast Anticancer Drug Screen. Data for the mec2-1 strain (AID 157); settings: S. cerevisiae mec2-1 strain, active compounds read high
# Procedure, shortened: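 Test agents were screened against the mec2-1 yeast strain, with defined DNA repair or cell cycle alteration. Growth was scored as inhibition against vehicle-only controls.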
# [6] = NCI Yeast Anticancer Drug Screen. Data for the rad14 strain (AID 159);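 also: 0% = growth of vehicle-treated control cultures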; settings: S. cerevisiae rad14 strain growth inhibition, active compounds read high
# Procedure, shortened: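 Yeast cells carrying a defined DNA-repair defect were exposed to compounds, and growth inhibition was calculated relative to vehicle-treated control cultures.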
# [7] = NCI Yeast Anticancer Drug Screen. Data for the sgs1 mgt1 strain (AID 161);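 also: 0% = growth of cultures given vehicle only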; settings: S. cerevisiae sgs1 mgt1 strain, active compounds read high
# Procedure, shortened: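 Test agents were incubated with a DNA-repair-mutant yeast strain. Growth was then read and compared against vehicle-treated controls.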
# [8] = NCI Yeast Anticancer Drug Screen. Data for the cln2 rad14 strain (AID 165);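 also: 0% = growth equal to vehicle treated cultures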; settings: S. cerevisiae cln2 rad14 strain, active compounds read high
# Procedure, shortened: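 Growth of compound-exposed yeast (cln2 rad14 genotype) measured and expressed as inhibition relative to vehicle.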
# [9] = NCI Yeast Anticancer Drug Screen. Data for the bub3 strain (AID 167); settings: S. cerevisiae bub3 mutant strain, active compounds read high
# Procedure, shortened: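 Compounds were applied to a genetically altered yeast strain carrying a cell-cycle control defect. Growth inhibition was scored against vehicle-treated controls.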
# [10] = NCI Yeast Anticancer Drug Screen. Data for the mlh1 strain (AID 171);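 also: 0% = growth of vehicle-treated control cultures of the same strain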; settings: S. cerevisiae mlh1 strain growth inhibition, active compounds read high
# Procedure, shortened: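 Here the genetically defined yeast mutant is grown with each compound, and the extent to which its growth falls below that of vehicle-exposed cells is reported.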
# [11] = NCI Yeast Anticancer Drug Screen. Data for the mlh1 rad18 strain (AID 175); settings: S. cerevisiae mlh1 rad18 strain growth inhibition, active compounds read high
# Procedure, shortened: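 In this whole-cell yeast screen, a strain with altered DNA damage repair is challenged with compound, and its growth is measured against matched vehicle-treated controls.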
# [12] = NCI Yeast Anticancer Drug Screen. Data for the rad18 strain (AID 177); settings: S. cerevisiae rad18 mutant growth inhibition, active compounds read high
# Procedure, shortened: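 Screen uses a yeast strain with a defined lesion in DNA damage repair; compound effect is read as loss of growth compared to untreated vehicle cultures.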
# [13] = NCI Yeast Anticancer Drug Screen. Data for the wt1 strain (AID 149);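 also: 0% = growth of vehicle-treated wt1 cultures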; settings: S. cerevisiae wt1 strain (SPY 50644) growth inhibition, active compounds read high
# Procedure, shortened: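 Yeast wt1 strain exposed to compounds; growth inhibition measured relative to vehicle-treated controls.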
# [14] = NCI Yeast Anticancer Drug Screen. Data for the CLN2oe strain (AID 163);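 also: 0% = growth of vehicle-only control cultures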; settings: S. cerevisiae CLN2oe strain, active compounds read high
# Procedure, shortened: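 Here, growth inhibition in a cell-cycle-altered yeast strain after compound exposure was quantified against vehicle control growth.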
# [15] = NCI Yeast Anticancer Drug Screen. Data for the wt2 strain (AID 169);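 also: 0% = growth of vehicle-treated yeast cultures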; settings: S. cerevisiae wt2 strain growth inhibition, active compounds read high
# Procedure, shortened: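 Genetically defined yeast strains from a DNA-repair/cell-cycle panel were used. Compound-exposed yeast growth was measured, and the inhibition was calculated relative to vehicle treatment.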
# [16] = NCI Yeast Anticancer Drug Screen. Data for the sgs1 strain (AID 173);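 also: 0% = growth of vehicle-only control cultures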; settings: S. cerevisiae sgs1 mutant, active compounds read high
# Procedure, shortened: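 Relative growth inhibition, referenced to vehicle, was determined in a yeast strain with a defined alteration affecting DNA damage repair or cell cycle control after compound exposure.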
# [17] = at 5.0 µM (retest, dose inferred, filed as 0.5)
# [18] = at 50.0 µM (retest, dose inferred, filed as 5.0)
smiles,measurement,setting,value
Cc1c2cc[n+](CCO)cc2c(C)c2c1[nH]c1ccc(O)cc12,growth inhibition,[1]; at 1.2 µM,25%
same,growth inhibition,[1]; at 3.7 µM,53%
same,growth inhibition,[1]; at 11.0 µM,80% (active)
same,growth inhibition,[1]; at 33.0 µM,91% (active)
same,growth inhibition,[1]; at 100.0 µM,91% (active)
same,growth inhibition,[2]; at 1.2 µM,25%
same,growth inhibition,[2]; at 3.7 µM,57%
same,growth inhibition,[2]; at 11.0 µM,59%
same,growth inhibition,[2]; at 33.0 µM,68%
same,growth inhibition,[2]; at 100.0 µM,83% (active)
same,growth inhibition,[3]; at 1.2 µM,22%
same,growth inhibition,[3]; at 3.7 µM,26%
same,growth inhibition,[3]; at 11.0 µM,28%
same,growth inhibition,[3]; at 33.0 µM,35%
same,growth inhibition,[3]; at 100.0 µM,45%
same,growth inhibition,[4]; at 1.2 µM,35%
same,growth inhibition,[4]; at 3.7 µM,68%
same,growth inhibition,[4]; [17],47%
same,growth inhibition,[4]; at 11.0 µM,89% (active)
same,growth inhibition,[4]; at 33.0 µM,94% (active)
same,growth inhibition,[4]; [18],93% (active)
same,growth inhibition,[4]; at 50.0 µM,80.5% (active)
same,growth inhibition,[4]; at 100.0 µM,95% (active)
same,growth inhibition,[5]; at 1.2 µM,22%
same,growth inhibition,[5]; at 3.7 µM,28%
same,growth inhibition,[5]; [17],15%
same,growth inhibition,[5]; at 11.0 µM,30%
same,growth inhibition,[5]; at 33.0 µM,48%
same,growth inhibition,[5]; [18],36%
same,growth inhibition,[5]; at 50.0 µM,36.7%
same,growth inhibition,[5]; at 100.0 µM,52%
same,growth inhibition,[6]; at 1.2 µM,4%
same,growth inhibition,[6]; at 3.7 µM,9%
same,growth inhibition,[6]; at 11.0 µM,3%
same,growth inhibition,[6]; at 33.0 µM,19%
same,growth inhibition,[6]; at 100.0 µM,29%
same,growth inhibition,[7]; [17],12%
same,growth inhibition,[7]; [18],35%
same,growth inhibition,[7]; at 50.0 µM,-1.6%
same,growth inhibition,[8]; [17],13%
same,growth inhibition,[8]; [18],15%
same,growth inhibition,[8]; at 50.0 µM,7.55%
same,growth inhibition,[9]; at 1.2 µM,6%
same,growth inhibition,[9]; at 3.7 µM,9%
same,growth inhibition,[9]; [17],7%
same,growth inhibition,[9]; at 11.0 µM,10%
same,growth inhibition,[9]; at 33.0 µM,24%
same,growth inhibition,[9]; [18],33%
same,growth inhibition,[9]; at 50.0 µM,1.35%
same,growth inhibition,[9]; at 100.0 µM,28%
same,growth inhibition,[10]; at 1.2 µM,25%
same,growth inhibition,[10]; at 3.7 µM,32%
same,growth inhibition,[10]; at 11.0 µM,41%
same,growth inhibition,[10]; at 33.0 µM,42%
same,growth inhibition,[10]; at 100.0 µM,47%
same,growth inhibition,[11]; [17],13%
same,growth inhibition,[11]; [18],36%
same,growth inhibition,[11]; at 50.0 µM,72.6% (active)
same,growth inhibition,[12]; at 1.2 µM,20%
same,growth inhibition,[12]; at 3.7 µM,20%
same,growth inhibition,[12]; at 11.0 µM,19%
same,growth inhibition,[12]; at 33.0 µM,40%
same,growth inhibition,[12]; at 100.0 µM,49%
O=C(/C(=C/c1ccc(O)cc1)c1ccccc1)c1ccccc1,growth inhibition,[13]; at 1.2 µM,-22%
same,growth inhibition,[13]; at 3.7 µM,-13%
same,growth inhibition,[13]; at 11.0 µM,35%
same,growth inhibition,[13]; at 33.0 µM,98% (active)
same,growth inhibition,[13]; at 100.0 µM,92% (active)
same,growth inhibition,[2]; at 1.2 µM,-5%
same,growth inhibition,[2]; at 3.7 µM,-2%
same,growth inhibition,[2]; at 11.0 µM,1%
same,growth inhibition,[2]; at 33.0 µM,15%
same,growth inhibition,[2]; at 100.0 µM,9%
same,growth inhibition,[3]; at 1.2 µM,-4%
same,growth inhibition,[3]; at 3.7 µM,-2%
same,growth inhibition,[3]; at 11.0 µM,51%
same,growth inhibition,[3]; at 33.0 µM,99% (active)
same,growth inhibition,[3]; at 100.0 µM,89% (active)
same,growth inhibition,[4]; at 1.2 µM,-8%
same,growth inhibition,[4]; at 3.7 µM,-2%
same,growth inhibition,[4]; [17],27%
same,growth inhibition,[4]; at 11.0 µM,53%
same,growth inhibition,[4]; at 33.0 µM,98% (active)
same,growth inhibition,[4]; [18],98% (active)
same,growth inhibition,[4]; at 50.0 µM,87.5% (active)
same,growth inhibition,[4]; at 100.0 µM,93% (active)
same,growth inhibition,[5]; at 1.2 µM,-27%
same,growth inhibition,[5]; at 3.7 µM,-20%
same,growth inhibition,[5]; [17],-8%
same,growth inhibition,[5]; at 11.0 µM,55%
same,growth inhibition,[5]; at 33.0 µM,98% (active)
same,growth inhibition,[5]; [18],97% (active)
same,growth inhibition,[5]; at 50.0 µM,34.5%
same,growth inhibition,[5]; at 100.0 µM,85% (active)
same,growth inhibition,[6]; at 1.2 µM,-2%
same,growth inhibition,[6]; at 3.7 µM,0%
same,growth inhibition,[6]; at 11.0 µM,13%
same,growth inhibition,[6]; at 33.0 µM,99% (active)
same,growth inhibition,[6]; at 100.0 µM,94% (active)
same,growth inhibition,[7]; [17],39%
same,growth inhibition,[7]; [18],97% (active)
same,growth inhibition,[7]; at 50.0 µM,93% (active)
same,growth inhibition,[14]; at 1.2 µM,8%
same,growth inhibition,[14]; at 3.7 µM,10%
same,growth inhibition,[14]; at 11.0 µM,61%
same,growth inhibition,[14]; at 33.0 µM,99% (active)
same,growth inhibition,[14]; at 100.0 µM,93% (active)
same,growth inhibition,[8]; [17],20%
same,growth inhibition,[8]; [18],97% (active)
same,growth inhibition,[8]; at 50.0 µM,92.5% (active)
same,growth inhibition,[9]; at 1.2 µM,22%
same,growth inhibition,[9]; at 3.7 µM,12%
same,growth inhibition,[9]; [17],2%
same,growth inhibition,[9]; at 11.0 µM,82% (active)
same,growth inhibition,[9]; at 33.0 µM,99% (active)
same,growth inhibition,[9]; [18],98% (active)
same,growth inhibition,[9]; at 50.0 µM,91.3% (active)
same,growth inhibition,[9]; at 100.0 µM,90% (active)
same,growth inhibition,[15]; at 1.2 µM,-38%
same,growth inhibition,[15]; at 3.7 µM,-31%
same,growth inhibition,[15]; at 11.0 µM,33%
same,growth inhibition,[15]; at 33.0 µM,98% (active)
same,growth inhibition,[15]; at 100.0 µM,93% (active)
same,growth inhibition,[16]; at 1.2 µM,-18%
same,growth inhibition,[16]; at 3.7 µM,-13%
same,growth inhibition,[16]; at 11.0 µM,16%
same,growth inhibition,[16]; at 33.0 µM,98% (active)
same,growth inhibition,[16]; at 100.0 µM,93% (active)
same,growth inhibition,[11]; [17],0%
same,growth inhibition,[11]; [18],98% (active)
same,growth inhibition,[11]; at 50.0 µM,84% (active)
same,growth inhibition,[12]; at 1.2 µM,-29%
same,growth inhibition,[12]; at 3.7 µM,-33%
same,growth inhibition,[12]; at 11.0 µM,17%
same,growth inhibition,[12]; at 33.0 µM,98% (active)
same,growth inhibition,[12]; at 100.0 µM,86% (active)
